Compounds without any hit were thinned out: in the full panel of roughly 83,000, 20% have a hit.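 Cell lines were cultured in 96-well plates, exposed to a single compound concentration, and assessed for percent growth 48 hours later.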 Activity calls are given as the source filed them. How the source made its calls: active means growth percent below 10; inactive means the rest.
Columns and labels:
Experiment in all cases: NCI-60 one-dose screen, 48 h (100 = growth as untreated, 0 = no growth, -100 = all killed)
Conditions in all cases: 10 µM unless noted
EKVX NSCLC = test system: EKVX NSCLC
SN12C renal = test system: SN12C renal
UO-31 renal = test system: UO-31 renal
TK-10 renal = test system: TK-10 renal
ACHN renal = test system: ACHN renal
CAKI-1 renal = test system: CAKI-1 renal
A498 renal = test system: A498 renal
CCRF-CEM leukemia = test system: CCRF-CEM leukemia
MOLT-4 leukemia = test system: MOLT-4 leukemia
SR leukemia = test system: SR leukemia
RPMI-8226 leukemia = test system: RPMI-8226 leukemia
OVCAR-8 ovarian = test system: OVCAR-8 ovarian
OVCAR-5 ovarian = test system: OVCAR-5 ovarian
OVCAR-4 ovarian = test system: OVCAR-4 ovarian
SK-OV-3 ovarian = test system: SK-OV-3 ovarian
IGROV1 ovarian = test system: IGROV1 ovarian
OVCAR-3 ovarian = test system: OVCAR-3 ovarian
HS 578T breast = test system: HS 578T breast
NCI/ADR-RES ovarian = test system: NCI/ADR-RES ovarian
T-47D breast = test system: T-47D breast

Measured: growth

CN1C(=O)N(c2ccccc2)C2N=C(N/N=C/c3ccccc3)SC21 (stereo unspecified)
active: A498 renal -18.8% | HS 578T breast 2.36%
inactive: EKVX NSCLC 53.4% | SN12C renal 38.5% | UO-31 renal 47.4% | TK-10 renal 61.7% | ACHN renal 49.1% | CAKI-1 renal 41.9% | CCRF-CEM leukemia 17.1% | MOLT-4 leukemia 25.5% | SR leukemia 13.6% | RPMI-8226 leukemia 22.5% | OVCAR-8 ovarian 25.7% | OVCAR-5 ovarian 35.1% | OVCAR-4 ovarian 68.3% | SK-OV-3 ovarian 37.1% | IGROV1 ovarian 38.2% | OVCAR-3 ovarian 13.2% | NCI/ADR-RES ovarian 30.7% | T-47D breast 32.6%

O=[N+]([O-])c1ccc(O)c2ncccc12
inactive: EKVX NSCLC 26.2% | SN12C renal 42.1% | UO-31 renal 31.4% | TK-10 renal 55.6% | ACHN renal 23.7% | CAKI-1 renal 30.5% | A498 renal 55.7% | CCRF-CEM leukemia 17.7% | MOLT-4 leukemia 19.9% | SR leukemia 14.6% | RPMI-8226 leukemia 22.1% | OVCAR-8 ovarian 16.9% | OVCAR-5 ovarian 40.1% | OVCAR-4 ovarian 40.8% | SK-OV-3 ovarian 58.7% | IGROV1 ovarian 23.6% | HS 578T breast 47.3% | NCI/ADR-RES ovarian 15.5% | T-47D breast 25.9%

Cc1nc2cnc(N)c(C#Cc3cncc(C(=O)Nc4ccc(Cl)c(C(F)(F)F)c4)c3)c2nc1C
active: SR leukemia -18.8% | RPMI-8226 leukemia -10.2%
inactive: EKVX NSCLC 82.4% | SN12C renal 36.3% | UO-31 renal 19.9% | TK-10 renal 67.7% | ACHN renal 30.3% | CAKI-1 renal 18.8% | A498 renal 55.4% | CCRF-CEM leukemia 23.2% | MOLT-4 leukemia 35.6% | OVCAR-8 ovarian 69.7% | OVCAR-5 ovarian 54.5% | OVCAR-4 ovarian 65.2% | SK-OV-3 ovarian 120% | IGROV1 ovarian 16.9% | HS 578T breast 35.4% | NCI/ADR-RES ovarian 63.9% | T-47D breast 109%

Cc1ccc(/C=C/c2nn3c(-c4ccco4)nnc3s2)cc1C
inactive: EKVX NSCLC 82.8% | SN12C renal 90.8% | UO-31 renal 80.8% | TK-10 renal 116% | ACHN renal 102% | CAKI-1 renal 90.8% | A498 renal 87% | CCRF-CEM leukemia 104% | MOLT-4 leukemia 97.8% | SR leukemia 90.1% | RPMI-8226 leukemia 109% | OVCAR-8 ovarian 88.7% | OVCAR-5 ovarian 107% | OVCAR-4 ovarian 101% | SK-OV-3 ovarian 116% | IGROV1 ovarian 97.5% | HS 578T breast 102% | NCI/ADR-RES ovarian 108% | T-47D breast 102%

Cc1sc2c(c1C)c(=O)nc1c(-c3nc(-c4ccc(F)cc4)no3)n[nH]n12
inactive: EKVX NSCLC 95.2% | SN12C renal 98.2% | UO-31 renal 88.1% | TK-10 renal 122% | ACHN renal 96.5% | CAKI-1 renal 92.8% | A498 renal 98.6% | CCRF-CEM leukemia 104% | MOLT-4 leukemia 104% | SR leukemia 97.6% | RPMI-8226 leukemia 108% | OVCAR-8 ovarian 104% | OVCAR-5 ovarian 103% | OVCAR-4 ovarian 112% | SK-OV-3 ovarian 101% | IGROV1 ovarian 102% | OVCAR-3 ovarian 121% | HS 578T breast 105% | NCI/ADR-RES ovarian 109% | T-47D breast 95.5%

Cc1[nH]nc2ncc(C#Cc3cncc(C(=O)Nc4ccc(CN5CCN(C)CC5)c(C(F)(F)F)c4)c3)cc12
inactive: EKVX NSCLC 54.9% | TK-10 renal 27.8% | CCRF-CEM leukemia 20.9% | MOLT-4 leukemia 20.4% | SR leukemia 19.6% | RPMI-8226 leukemia 29.9% | OVCAR-8 ovarian 37.8% | OVCAR-5 ovarian 20.5% | OVCAR-4 ovarian 50.7% | OVCAR-3 ovarian 37.8% | NCI/ADR-RES ovarian 78% | T-47D breast 32.6%
active: SN12C renal 7.71% | UO-31 renal -6.87% | ACHN renal 4.36% | CAKI-1 renal -27.9% | A498 renal -17.7% | SK-OV-3 ovarian 0.879% | IGROV1 ovarian 1.84% | HS 578T breast 9.15%

Cc1sc2nc(NCc3ccccc3Cl)[nH]c(=O)c2c1C
inactive: EKVX NSCLC 98.1% | SN12C renal 93.8% | UO-31 renal 94.5% | TK-10 renal 112% | ACHN renal 94.8% | CAKI-1 renal 87.2% | A498 renal 81.3% | CCRF-CEM leukemia 65.3% | MOLT-4 leukemia 69.7% | SR leukemia 50.2% | RPMI-8226 leukemia 82.8% | OVCAR-8 ovarian 88.1% | OVCAR-5 ovarian 102% | OVCAR-4 ovarian 101% | SK-OV-3 ovarian 114% | IGROV1 ovarian 90.6% | OVCAR-3 ovarian 123% | HS 578T breast 99% | NCI/ADR-RES ovarian 104% | T-47D breast 94.6%

Cc1cc(=O)oc2cc(OCCCOc3ccc(/C=C/C(=O)Nc4ccc(Cl)cc4)cc3)ccc12
inactive: EKVX NSCLC 98.5% | SN12C renal 84.4% | UO-31 renal 61.5% | TK-10 renal 118% | ACHN renal 45.3% | CAKI-1 renal 59.6% | A498 renal 57.7% | CCRF-CEM leukemia 68.2% | MOLT-4 leukemia 87.3% | SR leukemia 37.7% | RPMI-8226 leukemia 70.7% | OVCAR-8 ovarian 67.1% | OVCAR-5 ovarian 84% | OVCAR-4 ovarian 12.6% | SK-OV-3 ovarian 90.4% | IGROV1 ovarian 73.2% | HS 578T breast 46.2% | NCI/ADR-RES ovarian 56.6% | T-47D breast 47.2%

Cc1ccc(-c2nc(C(Cl)Cl)nc3cc(-c4ccccc4)nn23)cc1
inactive: SN12C renal 51.4% | UO-31 renal 45.3% | TK-10 renal 23.7% | CCRF-CEM leukemia 37.8% | MOLT-4 leukemia 10.4% | OVCAR-8 ovarian 10.3% | IGROV1 ovarian 29.3% | NCI/ADR-RES ovarian 13.5% | T-47D breast 51%
active: EKVX NSCLC -0.218% | ACHN renal -59.8% | CAKI-1 renal -22.9% | A498 renal -31.3% | SR leukemia 1.15% | RPMI-8226 leukemia 6.1% | OVCAR-5 ovarian -8.77% | OVCAR-4 ovarian -24% | SK-OV-3 ovarian -32.4% | OVCAR-3 ovarian -42.7% | HS 578T breast 1.87%

COc1ccccc1/C=C/C=N/NC1=NC2C(S1)N(C)C(=O)N2C (stereo unspecified)
active: A498 renal -18.2% | OVCAR-3 ovarian -12% | HS 578T breast 3.97%
inactive: EKVX NSCLC 40.1% | SN12C renal 39.1% | UO-31 renal 49% | TK-10 renal 76.3% | ACHN renal 46.3% | CAKI-1 renal 30.6% | CCRF-CEM leukemia 15.3% | MOLT-4 leukemia 21% | SR leukemia 13.2% | RPMI-8226 leukemia 10.6% | OVCAR-8 ovarian 31.1% | OVCAR-5 ovarian 52.3% | OVCAR-4 ovarian 72% | SK-OV-3 ovarian 32.9% | IGROV1 ovarian 46% | NCI/ADR-RES ovarian 28.9% | T-47D breast 31.2%

COc1ccc(-c2nc3ccc(-c4nnc(SCC(=O)Nc5ccc(C(C)=O)cc5)o4)cc3[nH]2)cc1
inactive: EKVX NSCLC 99.2% | SN12C renal 113% | UO-31 renal 94.1% | TK-10 renal 116% | ACHN renal 102% | CAKI-1 renal 101% | A498 renal 110% | CCRF-CEM leukemia 100% | MOLT-4 leukemia 87.8% | SR leukemia 89.5% | RPMI-8226 leukemia 97.1% | OVCAR-8 ovarian 108% | OVCAR-5 ovarian 107% | OVCAR-4 ovarian 109% | SK-OV-3 ovarian 118% | IGROV1 ovarian 107% | OVCAR-3 ovarian 138% | HS 578T breast 96.8% | NCI/ADR-RES ovarian 118% | T-47D breast 105%

CCCCCCNC(=O)Oc1ccc(/C(=C(/C)c2ccccc2)c2ccc(OCCN3CCCCCC3)cc2)cc1
active: MOLT-4 leukemia 4.41% | SR leukemia -37.4% | RPMI-8226 leukemia -27.7%
inactive: EKVX NSCLC 64.2% | SN12C renal 42.8% | UO-31 renal 28.9% | TK-10 renal 104% | ACHN renal 69.3% | CAKI-1 renal 35.9% | A498 renal 78.7% | CCRF-CEM leukemia 16.3% | OVCAR-8 ovarian 66.1% | OVCAR-5 ovarian 69.3% | OVCAR-4 ovarian 49.7% | SK-OV-3 ovarian 98.7% | IGROV1 ovarian 51.4% | OVCAR-3 ovarian 48.9% | HS 578T breast 51.4% | NCI/ADR-RES ovarian 64.5% | T-47D breast 21.6%

CCOc1ccc([C@H]2C(C(=O)c3ccc(Cl)cc3)C3(N[C@@H]2c2ccccc2)C(=O)Nc2ccc(Br)cc23)cc1 (stereo partly specified)
inactive: EKVX NSCLC 33.6% | UO-31 renal 32.7% | TK-10 renal 53.4% | ACHN renal 10.7% | CAKI-1 renal 31.8% | A498 renal 46.7% | CCRF-CEM leukemia 34.9% | RPMI-8226 leukemia 23.5% | OVCAR-8 ovarian 38% | OVCAR-5 ovarian 51.2% | OVCAR-4 ovarian 45.5% | SK-OV-3 ovarian 58.6% | IGROV1 ovarian 13.5% | HS 578T breast 46.1% | NCI/ADR-RES ovarian 64.7% | T-47D breast 31.4%
active: SN12C renal 6.51% | MOLT-4 leukemia 2.38% | SR leukemia -24% | OVCAR-3 ovarian -29.5%

O=c1[nH]c2ccc(Cl)cc2cc1CSc1ccccc1Nc1nccc(-c2ccc(Cl)cc2)n1
inactive: EKVX NSCLC 80.5% | SN12C renal 87.1% | UO-31 renal 81.2% | TK-10 renal 128% | ACHN renal 95.7% | CAKI-1 renal 82.5% | A498 renal 88.1% | CCRF-CEM leukemia 90.6% | MOLT-4 leukemia 60.9% | SR leukemia 77.2% | RPMI-8226 leukemia 84% | OVCAR-8 ovarian 96.5% | OVCAR-5 ovarian 114% | OVCAR-4 ovarian 89% | SK-OV-3 ovarian 122% | IGROV1 ovarian 82.7% | OVCAR-3 ovarian 89.3% | HS 578T breast 91.2% | NCI/ADR-RES ovarian 117% | T-47D breast 84.8%

CS(=O)(=O)Nc1ccc(-c2nn(-c3ccc(S(C)(=O)=O)cc3)cc2/C=C/C(=O)c2ccc(NC(=O)CO[N+](=O)[O-])cc2)cc1
inactive: EKVX NSCLC 103% | SN12C renal 109% | UO-31 renal 93.9% | TK-10 renal 112% | ACHN renal 96.1% | CAKI-1 renal 97.7% | A498 renal 110% | CCRF-CEM leukemia 111% | MOLT-4 leukemia 107% | SR leukemia 92.1% | RPMI-8226 leukemia 111% | OVCAR-8 ovarian 101% | OVCAR-5 ovarian 103% | OVCAR-4 ovarian 106% | SK-OV-3 ovarian 99.7% | IGROV1 ovarian 105% | OVCAR-3 ovarian 116% | HS 578T breast 122% | NCI/ADR-RES ovarian 97.3% | T-47D breast 102%

Source: PubChem BioAssay (NCI)
